In all, about 3,400 compounds went through this assay and about 160 (4.7%) were called active.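 Rule for the calls: active = fitted curve reaches 30% activation at a concentration no higher than the top valid tested dose, luminescence rising; inconclusive = no clear call, values can overlap the other calls; inactive = signal moving opposite to the expected increase, plus the rest.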 The list is a sample of the results. Results with a measured potency or affinity are listed apart.
Experiment: TCF/LEF reporter activation in neural progenitors – cell-based, iPS-derived NPC, luciferase, Wnt3a, cherry-pick, dose response (AID 1053144);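 note: Wnt3a stimulus is conditioned medium from Wnt3a-transfected mouse L cells at 5% in well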
Conditions: Wnt3a EC25, 24 h; series mostly up to 26 µM

activation, inactive:
Cc1ccc2[nH]c(-c3cccc(N)c3)cc2c1
O=C(/C=C/c1ccc(F)cc1)NCCC1=CCCCC1
CC(C)(C)c1ccc(NC(=O)c2ccc(=O)[nH]n2)cc1
COc1ccc2cc(-c3ccsc3)ncc2c1
O=C1CC(c2ccco2)CC2=C1C=Nc1ccccc1N2 (stereo unspecified)
CC1(C)CC(=O)C2=C(C1)Nc1ccccc1NC2c1ccc2c(c1)OCO2 (stereo unspecified)
O=C(NCCc1cccs1)c1ccc(Cl)c(Cl)c1
COc1ccccc1C1CC(c2cccs2)=Nc2ccccc2S1 (stereo unspecified)
COc1ccc2oc(C(=O)Nc3ccc(C)cn3)c(C)c2c1
COc1cc(/C=N/Nc2ccccn2)ccc1O
COc1ccc(/C=N/Nc2nc3ccccc3o2)cc1O
Nc1[nH]n(-c2ccccc2)c(=O)c1N=Nc1ccccc1[N+](=O)[O-]
COCCNC(=O)c1ccc2c(Cl)c3c(nc2c1)CCC3
CCOC(=O)c1c(C)[nH]c(C(=O)OCc2ccccc2)c1C
CCOC(=O)c1c(C)[nH]c(C(=O)OCC(=O)c2ccccc2)c1C
COc1ccc(N2CCN(c3ccc(NC(=O)/C=C\C(=O)O)cc3)CC2)cc1
CCOC(=O)N1CCC(N2CCCC(C(=O)c3cc(F)ccc3OC)C2)CC1 (stereo unspecified)
Cc1ccc(-c2nn(-c3ccccc3)cc2C=O)o1
O=C(NCc1cccnc1)C(=O)Nc1nc2ccccc2s1
OCC1(CCOc2ccccc2)CCN(Cc2ccccc2C(F)(F)F)CC1
Nc1ccc2nc(NC(=O)C3CCCCC3)sc2c1
Cc1cc(/C=N/NC(=O)c2ccccc2F)c(C)n1-c1ccccc1
COc1ccc(N2C(=O)c3ccccc3C2O)cc1 (stereo unspecified)
COc1ccc(CN2C(=O)c3cccc4cccc(c34)C2=O)cc1
O=C(c1cc2cc(F)ccc2[nH]1)N1CCc2ccccc21
Cc1ccc(-c2nc3ccsc3c(=O)o2)cc1
Cc1ccnc2ccc(-c3nc4ccccc4o3)cc12
COc1ccc(C2CC(=O)N(C)c3ccccc3S2)cc1OC (stereo unspecified)
Clc1cccc(-c2ccc3ncnc(NCc4cccs4)c3c2)c1
O=c1cc(-c2ccc3c(c2)OCCO3)oc2ccc(Cl)cc12
O=c1cc(-c2ccccc2)oc2ccc(Cl)cc12
C/C(=N/NC(=O)c1ccco1)c1ccc(NC(=O)c2ccc(F)cc2)cc1
Cc1cccc(-c2nnc(-c3cccc4ccccc34)o2)c1
Cc1ccccc1-c1nnc(-c2cccc3ccccc23)o1
Nc1ccc(-c2nnc(-c3ccc(N)cc3)o2)cc1
Cc1ccc(NC(=O)N2CCC(c3ccccc3)C2)cc1C (stereo unspecified)
O=C(Cc1nc2ccccc2[nH]c1=O)c1ccccc1
CCc1cc(C(=O)Cc2nc3ccccc3[nH]2)c(O)cc1O
CCc1ccc(C(=O)COC(=O)c2ccccc2OC)cc1
COc1ccc(-c2nnc(SCC(C)C)o2)cc1
COc1ccc(-c2nnc(SCC(=O)Nc3cccc(Cl)c3)o2)cc1
Cc1onc(C(=O)Nc2sc3c(c2C#N)CCCC3)c1[N+](=O)[O-]
Cc1cc(NC(=O)c2cccc(F)c2)ncc1NC(=O)c1ccco1
Cc1ccc(N/C=C/C(=O)c2ccco2)c(O)c1
O=C(/C=C/C=C/c1ccccc1)c1ccco1
Cc1ccnc(NC(=O)c2cc3cc(F)ccc3s2)c1
CC(C)NC(=O)c1cc(-c2cccs2)on1
Cc1ccc(NC(=O)c2cc(-c3cccs3)on2)cc1C
CCc1cc(CNC(=O)CCc2nnc(CCCc3ccccc3)o2)on1
O=C(NC(=O)c1ccc(F)cc1F)Nc1ccc(Cl)cc1
Nc1ccc(O)c2c(=O)cc(-c3ccccc3Cl)oc12
CCCOc1ccc(-c2csc3nc[nH]c(=O)c23)cc1
COc1ccc2[nH]c(-c3ccccc3)cc2c1
COc1ccc2cc(CCNC(=O)c3cccs3)c(=O)[nH]c2c1
Cc1ccc(CONC(=O)c2ccc(C)cc2)cc1
COc1ccc(N=Nc2ccc(N)nc2N)cc1
Nc1ccc(N=Nc2ccccc2)c(N)n1
CCOC(=O)C1(Cc2ccccc2)CCCN(C(=O)COc2ccccc2OC)C1 (stereo unspecified)
Cn1c(SCC(=O)c2ccccc2)nnc1-c1ccccn1
Cn1c(SCc2ccccc2F)nnc1-c1ccccn1
Cc1ccc(NC(=O)C(=O)NCCCN2CCCC2=O)cc1
COc1cccc2cc(-c3nc4ccccc4o3)c(=O)oc12
COc1ccc2oc(=O)c(-c3nc4ccccc4o3)cc2c1
N/C(=N\OC(=O)c1cccs1)c1ccc(Cl)cc1
O=C(Nc1ccccc1)Nc1nnc(-c2ccccc2)s1
COc1ccc(C(C(=O)NC2CCCC2)n2c(C3CCN(C(C)=O)CC3)nc3ccccc32)cc1 (stereo unspecified)
c1ccc2c(c1)Cc1cc3ccccc3nc1-2
O=C(O)c1ccc2c(c1)C(=O)N(c1ccc(C(=O)OCC(=O)c3ccccc3)cc1)C2=O
O=C(/C=C/c1ccc(N2CCOCC2)cc1)c1ccccc1
CCC(C)C(=O)Nc1nc2ccc(OC)cc2s1 (stereo unspecified)
CC(=O)Nc1nonc1NC(=O)c1ccc(C(C)(C)C)cc1
CCCCn1c(CN2CCN(C(=O)OCC)CC2)nc2c1c(=O)n(C)c(=O)n2C
Cc1ccc(-c2noc(-c3ccccc3F)n2)cc1
Fc1ccccc1-c1nc(-c2ccccc2)no1
Cc1ccc(OCc2cc(C(=O)NCC(C)(C)N3CCOCC3)no2)cc1C
NC(=O)CSc1nnc(NC(=O)c2ccc3ccccc3c2)s1
CC1CCN(C(=O)CSc2nc3ccccc3s2)CC1
NC(=O)c1c(NC(=O)c2ccccc2)sc2c1CCC2
CC1CCC2(CC1)NC(=O)N(CC(=O)Nc1sc3c(c1C(N)=O)CCC3)C2=O (stereo unspecified)
CN1CCN(c2ccc(NC(=O)c3ccc(-c4ccccc4F)o3)cc2)CC1
CCn1c(SCC(=O)c2ccccc2)nnc1-c1cnccn1
Cn1c(SCC(=O)c2ccccc2)nnc1-c1ccc(O)cc1
O=C(Nc1nnc(C2CCCCC2)s1)c1cccs1
Cc1ccnc(N/C=C/C(=O)c2ccc(Br)cc2)c1
Nc1ccc(-c2nc3ccc([N+](=O)[O-])cc3[nH]2)cc1
Cc1nc2ccc(-c3nc4cc(N)ccc4o3)cc2[nH]1
CCCOc1ccc(C(=O)Nc2ccc3c(c2)OCO3)cc1
CC1CCC(NC(=O)c2cccn2C)CC1 (stereo unspecified)
C=C(C)CNC(=O)CCc1nnc(Cc2cccc(C(F)(F)F)c2)o1
O=C(COc1ccc2c(c1)OCO2)Nc1ccccc1F
O=C(NCC(c1ccco1)N1CCCC1)c1cc(=O)[nH]c2ccccc12 (stereo unspecified)
O=C(O)c1ccccc1SCc1cn2cc(Cl)ccc2n1
CCOC(=O)/C(=C/c1ccc(OC(=O)c2ccncc2)cc1)C(C)=O
CN1CCSc2ccc(C(=O)Nc3ccc(Cl)cc3)cc21
COc1ccc(NC(=O)c2ccc3c(c2)N(C)CCS3)cc1
Cc1ccc2c(c1)c1c(n2C)-c2[nH]ncc2CC1
COC(=O)c1nn(-c2ccc(C)cc2)c2nnc(Cc3ccccc3)c(=O)n12
O=C(Nc1ccc(Cl)cc1)c1ccco1
COC(=O)c1ccc(NC(=O)c2ccco2)cc1
COc1ncccc1-c1nnn(-c2ccccc2)n1
CC(=O)NC(CC(=O)NNC(=O)COc1c(C)cccc1C)c1ccccc1 (stereo unspecified)
Cc1cc(NC(=O)c2ccccc2)ncc1NC(=O)c1ccco1
CSc1nccc(N/N=C/c2ccccc2)n1
O=C(NC1CCCCC1)c1cc(-c2cccs2)on1
O=C(NCc1cccs1)c1cc(-c2ccc(O)cc2)on1
O=c1c2ccccc2oc2ccc(NCCCn3ccnc3)cc12
O=C(NC1CCCC1)c1cc(-c2ccc(Cl)cc2)on1
COc1ccc(C(=O)c2c[nH]c(C(=O)NCCCn3ccnc3)c2)cc1
O=C(c1cc(-c2ccccc2)on1)N1CCCCCC1
CC(C)(C)c1cccc(N/C(=C\C(=O)c2ccccc2)c2ccccc2)c1
CC(=O)c1ccc(OCc2ccccc2)c(C)c1O
O=C(Nc1nnc(-c2ccco2)s1)C1CC1
COc1cccc(N=c2oc3ccccc3cc2-c2nc3ccccc3[nH]2)c1
Cc1cc(C(=O)Nc2ccc(Br)cn2)sc1C
O=C(Nc1ccc(Br)cn1)c1ccc(Cl)s1
CC(=O)c1cc(F)ccc1OCC(=O)Nc1ccc2c(c1)OCO2
O=S(=O)(c1cccs1)N1CCCc2cccc(O)c21
COc1cccc(OCc2cc(C(=O)N3CCN(c4ccccc4OC)CC3)no2)c1
O=C(O)COn1c(-c2ccccc2)nc2ccc([N+](=O)[O-])cc21
Cc1ccnc(SCc2cc(=O)c(OC(=O)c3ccc(Br)o3)co2)n1
O=C(/C=C/c1ccccc1)NC(=O)c1ccccc1O
O=C(/C=C/c1ccc2c(c1)OCO2)c1ccc[nH]1
O=C(/C=C/c1cc2ccccc2o1)c1ccccc1O
COc1ccc(/C=C/C(=O)c2cc3c(cc2N)OCO3)cc1
O=C(N/N=C/c1ccc(N2CCOCC2)cc1)c1cccs1
CCc1sc(C(=O)N2CCc3ccccc32)cc1C
CC(C)[C@H](NC(=O)OCc1ccccc1)C(=O)OCC(=O)c1ccccc1
COc1cc(/C=C/C(=O)N2C(=O)c3cccc(N)c3C2=O)cc(OC)c1OC
COc1cc2ccccc2cc1C(=O)Nc1ccc(O)cc1
COc1ccc(NC(=O)c2cc3ccccc3cc2O)cc1
Cc1cnc(C(=O)Nc2ccc(C(C)C)cc2)cn1
Cc1ccc(NC(=O)c2ccccc2NC(=O)Cc2ccccc2)cc1
Cc1cc(C)n(-c2nnc3c4ccccc4n(C)c3n2)n1
O=C(Nc1ccc2c(c1)OCO2)c1ccc(CO)cc1
CCOC(=O)CSc1nc2ccccc2c(=O)n1NC(=O)c1ccccc1
c1cncc(CSc2ccc(-c3ccc4c(c3)OCO4)nn2)c1

— PubChem BioAssay AID1053144 (Broad Institute, 2014)
